# Data taken from PMC4336329 (PLoS ONE, 2015).
# Screen size: about 310,000 compounds; about 14,000 (4.5%) showed an effect of 50% or more. Effects have a minus sign here. The sample as a whole holds a higher share of strong results than the screen did.
# Molecular target: human ether-à-go-go-related gene (hERG) potassium channel (human, UniProt Q12809)
# Assay: primary screen, population patch clamp on CHO cells stably expressing hERG; higher = less effect of the substance
# 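Also: peak tail current of the secondary pulse compared with the same well before compound.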
# Sequence of human ether-à-go-go-related gene (hERG) potassium channel (Q12809 whole entry, looked up): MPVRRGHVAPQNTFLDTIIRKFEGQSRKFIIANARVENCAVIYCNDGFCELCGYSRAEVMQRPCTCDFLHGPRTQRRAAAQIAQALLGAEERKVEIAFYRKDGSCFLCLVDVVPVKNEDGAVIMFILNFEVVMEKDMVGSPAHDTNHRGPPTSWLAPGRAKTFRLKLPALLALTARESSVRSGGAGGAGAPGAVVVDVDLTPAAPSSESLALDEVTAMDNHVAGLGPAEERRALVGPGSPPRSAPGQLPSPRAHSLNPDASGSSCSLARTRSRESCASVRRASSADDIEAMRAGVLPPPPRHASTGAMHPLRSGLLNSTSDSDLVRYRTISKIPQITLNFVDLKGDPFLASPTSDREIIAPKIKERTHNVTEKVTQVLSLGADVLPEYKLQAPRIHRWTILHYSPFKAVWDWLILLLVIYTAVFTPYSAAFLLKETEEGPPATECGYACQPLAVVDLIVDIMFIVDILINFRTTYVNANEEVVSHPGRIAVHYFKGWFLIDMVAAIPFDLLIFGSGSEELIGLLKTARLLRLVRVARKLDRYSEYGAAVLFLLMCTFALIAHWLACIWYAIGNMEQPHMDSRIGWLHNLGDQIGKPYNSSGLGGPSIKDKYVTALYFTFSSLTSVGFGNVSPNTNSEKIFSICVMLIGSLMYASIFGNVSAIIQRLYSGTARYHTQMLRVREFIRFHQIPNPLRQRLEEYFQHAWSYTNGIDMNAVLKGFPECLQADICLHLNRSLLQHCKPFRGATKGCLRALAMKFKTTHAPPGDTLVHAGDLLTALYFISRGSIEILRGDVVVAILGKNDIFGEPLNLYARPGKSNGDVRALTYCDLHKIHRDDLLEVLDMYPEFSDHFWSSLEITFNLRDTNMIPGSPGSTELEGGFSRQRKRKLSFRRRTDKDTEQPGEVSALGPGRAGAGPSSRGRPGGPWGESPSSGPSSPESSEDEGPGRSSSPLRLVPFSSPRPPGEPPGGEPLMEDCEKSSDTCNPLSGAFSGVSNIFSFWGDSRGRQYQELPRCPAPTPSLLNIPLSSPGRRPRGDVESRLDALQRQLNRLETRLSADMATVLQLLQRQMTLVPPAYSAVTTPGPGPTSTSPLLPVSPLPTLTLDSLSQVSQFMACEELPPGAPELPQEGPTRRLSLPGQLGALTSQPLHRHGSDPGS
row,Structure (SMILES),"hERG current change (%, negative = inhibition) at 10uM"
1,CC1CCN(CCOc2cccc(Br)c2)CC1.O=C(O)C(=O)O,-20.3%
2,CC(C)=CCCC(C)CN1CCC(O)CC1 (centres unmarked),-2.96%
3,O=C(NC1CCCCC1)C1CC=CCC1C(=O)OCC(Cl)=C(Cl)Cl (centres unmarked),-20.7%
4,COc1ccccc1N1CCN(Cc2cc(=O)c(OCC(=O)Nc3ccccc3)co2)CC1,25.5%
5,CC1CCN(CCCOc2ccc(Br)cc2Cl)CC1,-72.8%
6,CC(C)n1c(SCC(=O)Nc2ccccc2N2CCCCC2)nc2c1c(=O)n(C)c(=O)n2C,-36.7%
7,COc1ccc(CCN(C)Cc2ccc(F)cc2F)cc1OC,-0.788%
8,COc1ccc(-n2c(=O)[nH]c3cc(C(=O)NCCc4ccc(OC)c(OC)c4)ccc3c2=O)c(OC)c1,18.5%
9,N#Cc1ccc(C(=O)OCCc2cc3ccccc3c(=O)o2)cc1,-29%
10,CC(C)C[C@@H](CC#N)N1CCN(CCc2ccccc2)CCC1=O,2.01%
11,CCC(C#CCN1CCCCC1)(CC)OCCC#N,2.57%
12,CN1[C@@H]2CC[C@H]1CC(OC(=O)c1c[nH]c3ccccc13)C2.Cl (some centres unmarked),-48.1%
13,O=C(O)C1=C[C@H](c2ccc(C(F)(F)F)cc2)C[C@H](OCc2ccc(CO)cc2)O1,21.5%
14,CCOc1ccc(NC(=O)Nc2cc(C(=O)O)ccc2N2CC3CC(C2)c2cccc(=O)n2C3)cc1 (centres unmarked),12.4%
15,CC(=O)Nc1ccc(S(=O)(=O)N2CC(=O)NC(=O)C2)cc1,29.9%
16,CC1CC(C)CN(c2oc(-c3ccco3)nc2C#N)C1 (centres unmarked),0.193%
17,CC(C)Cn1c(N)c(C(=O)COC(=O)c2c(O)c(Cl)cc(Cl)c2Cl)c(=O)n(C)c1=O,-79.8%
18,CC1CCc2c(sc3nc(CN4CCOCC4)nc(N4CCc5ccccc5C4)c23)C1 (centres unmarked),-8.23%
19,C/C(=N\NC(=O)c1[nH]c2c([N+](=O)[O-])cc(C)cc2c1-c1ccccc1)c1cccnc1,6.67%
20,CCS(=O)(=O)NC(C)C(c1cccs1)N1CCN(c2ccc(F)cc2)CC1 (centres unmarked),-8.13%
21,CCN(CC(=O)Nc1cccc(S(=O)(=O)N2CCOCC2)c1)Cc1ccccc1,-4.27%
22,CC(=O)N1CCN(c2ccc(NC(=O)c3ccc4ccccc4c3)cc2)CC1,-7.05%
23,CC(=O)Nc1cc(C(C)C)c(O)c(C(C)C)c1,-4.37%

row,Structure (SMILES),"hERG current change (%, negative = inhibition) at 10uM"
1,Cc1ccc(NC(=O)c2cccc(S(=O)(=O)N3CCN(c4ccc(F)cc4)CC3)c2)nc1,-14.6%
2,FC(F)Oc1ccc(NC(=S)N2CCN(Cc3ccccc3)CC2)cc1,-56%
3,O=C(CCn1cccn1)N1CCCC(N2CCN(c3cccc(Cl)c3)CC2)C1 (centres unmarked),-54.1%
4,COc1ccc2cc(C(=O)C3CCCN(Cc4cnc(C)s4)C3)ccc2c1 (centres unmarked),-28.8%
5,Nc1ccccc1Nc1ccncc1[N+](=O)[O-],20%
6,COc1cc(CCc2ccc3c(c2)OCO3)oc(=O)c1,4.95%
7,COc1ccc(CNC(=O)CN(Cc2ccccc2F)C(=O)c2csnn2)cc1,-32.7%
8,CCCCC(c1nnnn1Cc1ccco1)N1CCN(C(=O)c2ccco2)CC1.Cl (centres unmarked),-51.8%
9,O=[N+]([O-])c1ccc(N2CCN(Cc3ccncc3)CC2)cc1,-64.8%
10,O=C(CS(=O)(=O)c1ccc(F)cc1)N1CCN(c2ccccc2)CC1,-42.4%
11,Cc1ccc(-c2nnn(CC(=O)N(c3ccccc3F)C(CC(C)C)C(=O)NCC3CCCO3)n2)cc1 (centres unmarked),-13%
12,Cc1noc2ncnc(N3CCN(c4ccc(F)cc4)CC3)c12,-38.3%
13,CN(CC(=O)N1CCN(c2ccccn2)CC1)S(=O)(=O)c1ccc(Cl)cc1,-46.2%
14,CC(C(=O)N1CCc2ccccc21)N1CCc2ccccc2C1 (centres unmarked),-18.9%
15,COc1ccc(OCCNS(=O)(=O)Cc2ccccc2)cc1,0.161%
16,Cl.OCCNCc1cccc(OCc2ccc(Cl)cc2)c1,-12.9%
17,O=C(Nc1ccc(C(=O)N2CCCCC2)cc1)c1ccccc1Br,8.24%
18,COc1ccccc1OCCC(=O)OCC(=O)c1c(N)n(C)c(=O)n(C)c1=O,-10.3%
19,CCN(CC1COc2ccccc2O1)C(=O)CN1C(=O)NC(C)(c2ccc(C)cc2)C1=O (centres unmarked),-28.8%
20,COc1ccc(C(CC(=O)O)N2Cc3ccccc3C2=O)cc1 (centres unmarked),14.4%
21,CN1CCN(c2ccc([N+](=O)[O-])cc2Cl)CC1,-52.2%
22,O=C(CSc1nc(-c2ccccc2)cs1)N1CCN(C(=O)c2ccco2)CC1,-60.6%
23,CC1C(=O)CC(c2ccc([N+](=O)[O-])cc2)NC1c1ccc([N+](=O)[O-])cc1.Cl (centres unmarked),-69.7%

row,Structure (SMILES),"hERG current change (%, negative = inhibition) at 10uM"
1,N#C/C(=N\[O-])c1nc(-c2ccccc2)cs1.[K+],-8.69%
2,C/C(=N\NC(=O)c1ccccc1O)C1C(=O)c2ccccc2C1=O,-0.25%
3,O=C(NCc1nc2ccccc2[nH]1)C1=C[C@@H](c2ccc(Br)cc2)C[C@@H](OCCCCO)O1,-65.9%
4,O=C(CSc1nnc(COc2ccccc2Cl)o1)NC(=O)NCc1ccco1,-8.18%
5,O=C1CC2(CCN(C(=O)c3ccccc3Cl)CC2)Oc2ccccc21,-72.7%
6,CN(CC(=O)N1CCN(c2ccccn2)CC1)S(=O)(=O)c1ccc(Br)cc1,-54.8%
7,CC(=O)Nc1ccccc1C(=O)C(=O)Nc1cccc(C(=O)NCc2ccccc2)c1,-32.6%
8,O=Cc1coc2ccc3ccccc3c2c1=O,14.5%
9,COc1ccc(CN2CCCC(N3CCN(c4ccc(OC)cc4)CC3)C2)cc1 (centres unmarked),-45%
10,CCCn1c2ccccc2c2cnn(CC(=O)NC3CCCCC3)c(=O)c21,2.23%
11,COc1ccccc1CNC(=O)C1(C)Oc2cccnc2NC1=O (centres unmarked),9.69%
12,COc1ccc(CCNC(=O)[C@@H](NC(=O)c2ccccc2F)C(C)C)cc1OC,-9.87%
13,C/C(=N\NC(=O)c1cc2ccccc2cc1O)c1cc2ccccc2o1,6.05%
14,CCCNC(=O)C1(CC2CC(c3ccccc3)=NO2)CCNCC1 (centres unmarked),23.5%
15,COc1cc(/C=N/NC(=O)c2ccc(O)cc2)ccc1OCC(=O)Nc1cccc([N+](=O)[O-])c1,10.3%
16,O=C(Nc1ccc(-c2nc3ccccc3[nH]2)cc1)c1ccc2c(c1)OCO2,6.85%
17,CCOC(=O)CN(C(=O)CSc1nnc(-c2ccc(OC)c(OC)c2)o1)c1ccc(F)cc1,-49.6%
18,CO/N=C/NC(=O)Cc1cn(-c2ncc(C(F)(F)F)cc2Cl)c2ccccc12,3.84%
19,CCOC(=O)c1c(NC(=O)CSc2nnc(-c3ccncc3)n2Cc2ccco2)sc(C)c1C,-19.3%
20,Cc1c(C(c2ccc(F)cc2)c2c(O)c3ccccc3oc2=O)c(=O)n(-c2ccccc2)n1C (centres unmarked),-20.9%
21,Cc1ccc(S(=O)(=O)N/N=C\c2cn(CC(N)=O)c3ccccc23)cc1C,5.21%
22,O=C(CC1CCCC1)Nc1cc(S(=O)(=O)N2CCOCC2)ccc1O,4.05%
23,Cc1ccc(C2=NN(CCC(=O)N3CCC4(CC3)OCCO4)C(=O)CC2)cc1,-57.5%

row,Structure (SMILES),"hERG current change (%, negative = inhibition) at 10uM"
1,CC(C)Oc1ccc(C(=O)NCC(=O)N2CCN(S(=O)(=O)/C=C/c3ccccc3)CC2)cc1,-67.6%
2,O=C(O)C(=O)O.O=C(c1ccc([N+](=O)[O-])cc1)N1CCN(Cc2ccccc2[N+](=O)[O-])CC1,-75%
3,CCOc1ccccc1CNc1nc2nc3c(c(=O)n2[nH]1)CCC3,19.6%
4,CN(C(=O)COC(=O)c1ccc(-c2ccc(O)cc2)cc1)C1CCS(=O)(=O)C1 (centres unmarked),10.8%
5,Cc1ccc(N(CC(=O)N/N=C/c2cccs2)S(C)(=O)=O)cc1,-3.64%
6,CN(C)CCSc1nc(-c2ccccc2)nc2c1CCC2,-61.3%
7,C#CC[N+](C)(C)CCCCCCCC.[Br-],-15.9%
8,COCC(C)n1c(C)cc(C(=O)CSc2nnnn2C2CCCC2)c1C (centres unmarked),-33.2%
9,O=C(NCCO)/C(=C\c1ccco1)NC(=O)c1ccco1,1.44%
10,C/C(=N/NC(=O)c1ccc(Br)o1)c1ccncc1,7.82%
11,O=C1CN(C(=O)CN2CCCCC2)C(c2ccccc2)c2cc(Br)ccc2N1 (centres unmarked),-66.5%
12,COc1ccc(N(CC(=O)N2CCN(c3ccccc3F)CC2)S(=O)(=O)c2c(C)n[nH]c2C)cc1,-20.6%
13,COc1ccc(NC(=O)CSc2nnc(Cc3cccn3C)n2-c2ccc(OC)cc2)cc1,-21.2%
14,Cc1ccc(-c2noc(CN3CCCCC3)n2)cc1,34.6%
15,Cc1ccc(-n2nc3c(=O)n(CCCC(=O)NCc4ccc(Cl)cc4)nc(C)c3c2C)cc1,4.82%
16,CN(C(=O)CO/N=C/c1ccc(OC(F)F)cc1)C1CCS(=O)(=O)C1 (centres unmarked),-59.2%
17,CCOC(=O)CNC(=O)c1ccc(Br)s1,-9.48%
18,COc1cc2c(c3oc(=O)cc(CC(=O)O)c13)CCC(C)(C)O2,-5.45%
19,Clc1ccc2c(N3CCCC3)ccnc2c1,-65.2%
20,Cl.c1ccc2c(Nc3nc(N4CCOCC4)c4ccccc4n3)cccc2c1,-6.79%
